SMILES strings stand for the structures. Records with an inconclusive call do not appear. Where a call stands in place of a potency, no number is given. Activity calls are given as the source filed them. Calls follow the shape of the dose curve; as a rule, active = well fitted cell-killing curve with a large enough effect in the repeat runs; inconclusive = weak or mixed curves, or effect the other way; inactive = flat fitted curve, though single readings scatter.

Consider 15 compounds from PubChem BioAssay (Tox21).

Assay [1] can be described thus: cAMP Responsive Elements (CRE) small molecule antagonists, cell-based qHTS assay: qHTS cell viability counter screen (AID 2060913). Also: nearly all actives have a fitted effect of over 40% in size. An outline of the steps: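 HEK293T CRE-bla, 2,000 cells/well, 18 h preincubation; cpd in DMSO + NKH477 0.25 uM final, 3 h 37 C/5% CO2; LiveBLAzer 2 h RT, then CellTiter-Glo 30 min RT, luminescence.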
(In qHTS, concentration-response curves come from the screen itself.)

The nature of assay [2]: cAMP Responsive Elements (CRE) small molecule agonists, cell-based qHTS assay: qHTS cell viability counter screen (AID 2060914).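 Also: viability read after 3 h of compound exposure; nearly all actives have a fitted effect of over 50% in size.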 An outline of the steps:
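CRE-bla HEK 293T cells, plated 18 h at 37 °C, were exposed to compounds for 3 h at 37 °C/5% CO2. Viability was then measured in the same wells by CellTiter-Glo luminescence after 30 min at room temperature.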

Take `C=CS(=O)(=O)O`: the Potency entry in assay [1] and in assay [2] was “inactive” throughout.
`C[C@@H]1[C@H](O)[C@@H](C)/C=C/C=C\C=C\C=C\C=C\C=C\C=C\[C@H](O[C@@H]2O[C@H](C)[C@@H](O)[C@H](N)[C@@H]2O)C[C@@H]2O[C@](O)(C[C@@H](O)C[C@@H](O)[C@H](O)CC[C@@H](O)C[C@@H](O)CC(=O)O[C@H]1C)C[C@H](O)[C@H]2C(=O)O` (stereo in doubt): the Potency result in assay [1] and in assay [2] was “inactive” each time.
Turning to `Cc1c(C)c([N+](=O)[O-])c(C(C)(C)C)c([N+](=O)[O-])c1C`, the Potency result in assay [1] and in assay [2] was “inactive” each time.
Consider `CN1CCN(CCCN2c3ccccc3Sc3ccc(S(=O)(=O)N(C)C)cc32)CC1`, for which the Potency entry in assay [1] and in assay [2] was “inactive” each time.
On to `NCCNCCNCCN`, for which the Potency entry in assay [1] and in assay [2] was “inactive” each time.
With `C=CC(C)=CCC=C(C)C`, the Potency entry in assay [1] and in assay [2] was “inactive” in each case.
Turning to `O=C(O)CCCCCCC(=O)O`, the Potency entry in assay [1] and in assay [2] was “inactive” in each case.
As to `O=C(O)C(Cc1cc(I)c(O)c(I)c1)c1ccccc1` (stereo not given), the Potency result in assay [1] and in assay [2] was “inactive” each time.
Consider `CNC(=O)Nc1ccc(Cl)c(Cl)c1`, for which the Potency result in assay [1] and in assay [2] was “inactive” each time.
Take `c1cc(N(CC2CO2)CC2CO2)ccc1OCC1CO1` (stereo not given): the Potency entry in assay [1] and in assay [2] was “inactive” in each case.
As to `COC(=O)Nc1nc2ccc(Sc3ccccc3)cc2[nH]1`, the Potency result in assay [1] and in assay [2] was “inactive” in each case.
Consider `CCOCCOCCOCC`, for which the Potency result in assay [1] and in assay [2] was “inactive” in each case.
Turning to `COc1ccc2cccc(CCNC(C)=O)c2c1`, the Potency result in assay [1] and in assay [2] was “inactive” throughout.
On to `C#CC1(O)CC[C@H]2[C@@H]3CCC4=CCCC[C@@H]4[C@H]3CC[C@@]21C` (stereo not given in full), for which the Potency result in assay [1] and in assay [2] was “inactive” throughout.
Take `Cc1ccc(C2OC[C@@H]3OC(c4ccc(C)cc4)O[C@H]([C@H](O)CO)[C@@H]3O2)cc1` (stereo not given in full): the Potency result in assay [1] and in assay [2] was “inactive” each time.
